Source: PubChem (National Center for Advancing Translational Sciences (NCATS))
Pf Dd2 inh: Plasmodium falciparum Dd2 growth inhibition. P. falciparum Dd2 growth, SYBR Green, 72 h. Potency, µM (series often up to 28.9 µM), for the others: top-dose activity, negative = inhibition, usual class: inhibitors. 120,000 compounds, 4.3% hits; active = well fitted inhibition curve with a large enough effect;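 note: plate controls were DMSO vehicle for no effect and reference drug for full effect; nearly all actives have a fitted effect of over 65% in size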
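Infected erythrocytes (Dd2, 0.3% parasitemia, 2.5% hematocrit final) are added to compound in RPMI-1640/Albumax II medium, grown 72 h at 37C in low oxygen, then lysed with saponin/Triton-X containing SYBR Green and read by fluorescence.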
Starred values were filed as active, the others as inactive; i = inactive; [ ] = another dose, or the depositor's remark. The entries come from a sample that favours hits as a whole. Potency is the fitted concentration of half-maximal effect.

SMILES | Pf Dd2 inh
O=C1NCCCCCCN(C(=O)C2(c3ccccc3)CC2)[C@H]2CCCC[C@@H]12 | -4%
O=C(c1ccccc1)N1Cc2[nH]cnc2C[C@H]1c1nc(-c2ccc(Cl)cc2)no1 | i
CN1[C@@H](CCC(=O)NCc2ccc(F)cc2)CNC(=O)[C@@H]2[C@H]1CCN2Cc1ncc[nH]1 | -12%[44.1 µM]
COc1ccccc1-n1cc(C(=O)NCc2cc3n(n2)CCNC3)cn1 | -6%
CCN(CC)Cc1ccc2c(c1)CN(C(=O)c1cncc(Br)c1)CCO2 | 8.9µM*
COc1ccc(-c2cc(N3CCCN(C(=O)CCCc4ccccc4)CC3)n[nH]2)cc1 | 2.2µM*
O=C(NCc1cccnc1)c1ccc2nccn2c1 | 8%[44.1 µM]
CO[C@H]1C[C@@H](O)C12CCN(C(=O)Cn1cc(C)c(=O)[nH]c1=O)CC2 | 4%
Cc1ccc2nc(-c3cccc(NC(=O)CSc4ccc(Cl)cc4)c3)oc2c1 | 11µM*
COc1ccccc1N1CCN(c2ncc3c(n2)CCN(Cc2ccccc2F)C3)CC1 | 42%[5.79 µM]
N[C@H]1CN(C(=O)c2ccccc2Oc2ccccc2)C[C@@H]1C1CC1 | 6.3µM*
O=C(Cn1nc2n(c1=O)CCCC2)NCc1ccc(F)cc1 | 69%
CCOc1ccc(Cl)cc1CN(C)c1cc(C2CC(O)C2)nc(N)n1 (stereo not drawn) | 11µM*
C[C@H]1CCCN1C(=O)c1nnc(COc2ccc(Cl)cc2)n1-c1ccccc1 | -12%[44.1 µM]
Cc1nnc(NC(=O)NCCn2nc(-c3ccccc3)ccc2=O)s1 | -12%
COc1ccc(CN2CCCOC(CN3CCCCC3)C2)cc1C(=O)O (stereo not drawn) | 5%
Cc1nnc2n1C(C)CN(C(=O)CCCn1nnc(-c3ccc(F)cc3)n1)C2 (stereo not drawn) | -5%
COc1ccccc1C(=O)N1CCN(Cc2cc(=O)oc3cc(C)ccc23)CC1 | -4%
NC(=O)[C@@H]1CN(C(=O)c2ccccc2F)C[C@H]1COc1ccccc1 | 9%
O=C(Nc1cccc(F)c1)N1Cc2[nH]cnc2C[C@H]1c1nc(-c2ccc(C(F)(F)F)cc2)no1 | i
CC1CCN(C(=O)CSc2c3c(nc4cc(Cl)ccc24)CCCC3)CC1 | -24%
Cc1nn(-c2ccc(C(C)C)cc2)c(C)c1[C@@H]1C=C[C@@H](NCc2cccc(Cl)c2)C1 | -15%[44.1 µM]
COc1ccc(CN2Cc3cc(NC(=O)c4ccc(Cl)cc4)ccc3OC(C)C2=O)c(OC)c1 (stereo not drawn) | i
COCC(=O)N1CCC(c2nn(-c3ccc(OC)cc3)c(=O)[nH]2)CC1 | -18%
Cc1ccc(/C=C(\C#N)C(=O)Nc2cccc(Cl)c2)o1 | -9%
SMILES | Pf Dd2 inh
CCc1ccc(-c2nn(CC(=O)NCc3ccccc3)c3c2cnc2ccc(F)cc23)cc1 | -1%
CCN(CC)c1cc(CCC(=O)O)ccn1 | 53%
CCCCCCn1c(CNC(=O)c2ccccc2)nc2ccccc21 | -20%
O=C1CC(c2noc(-c3ccccc3)n2)CN1c1ccc(F)c(Cl)c1 (stereo not drawn) | 24%
CCOC(=O)C1CCN(C(=O)c2ccc3c(=O)n4nc(Nc5ccccc5)sc4nc3c2)CC1 | -18%
CC(=O)N1Cc2ccccc2OC2(CCN(C(=O)CCc3c[nH]c4ccccc34)CC2)C1 | -27%
Cc1cccc(NC(=O)N2CCC(OC3CCN(S(C)(=O)=O)CC3)CC2)c1C | -10%
COc1ccc(-c2nc(C3CC3)nc3c2CN(C(=O)c2ccccc2F)CC3)cc1 | -11%
CCOC(=O)N1CCc2c(sc(NCc3cccs3)c2C(=O)Nc2cc(Cl)ccc2OC)C1 | 8.9µM*
CC1=C[C@@H](CNC(=O)C2CC2)[C@H](C(C)C)C[C@H]1CC(=O)N1CCOCC1 | i
Cc1ccc(-c2cc(N3CCCN(C(=O)Cc4ccccc4)CC3)n[nH]2)cc1C | -13%
CN1CCN(C(=O)CC[C@@H]2CNC(=O)[C@@H]3C[C@H](NC(=O)c4cccc(F)c4)CN23)CC1 | 11%[44.1 µM]
Oc1ccccc1CN1CCNc2cc(Nc3cccnc3)ncc2C1 | 8.9µM*
O=C(c1ccc(F)cc1F)N1CCN(c2cc(-c3cccs3)[nH]n2)CC1 | i
CC1CCC(NC(=O)Cn2ncc3c4ccccc4n(Cc4ccc(F)cc4)c3c2=O)CC1 (stereo not drawn) | -8%
O=C(c1ccc(C(F)(F)F)cc1)N1CCCC(c2nn(-c3ccccc3)c(=O)[nH]2)C1 (stereo not drawn) | -14%
COc1ccc(-c2nc3ccccc3s2)cc1NC(=O)COc1ccc(C)cc1 | 10%
CCN(C(=O)CSc1nnc(-c2ccc(Cl)cc2)o1)c1ccccc1 | 5%
CCOC(=O)c1cc(-c2ccccc2)n(CC(=O)Nc2ccc(CC)cc2)c1C | i
O=C(N[C@H](c1ccccn1)C1CC(O)C1)c1cc(=O)n(-c2ccccc2)[nH]1 (stereo partly drawn) | 1.4µM*
COc1ccc(NC(=O)c2cc3c(n2C)CCN(Cc2ccc(F)cc2)C3)cc1 | 2.5µM*
CCN(CC)CCCNC(=O)Cn1c(-c2cccs2)cc2cc(Cl)ccc21 | 11µM*
CCc1nc2c(c(-c3ccc(O)cc3)n1)CCN(Cc1ccc(OC)cc1)CC2 | 2µM*
COc1ccc(CC(=O)N2[C@@H]3CC[C@H]2CC(NC(=O)c2ccc(F)cc2)C3)cc1OC (stereo partly drawn) | i
O=C(COc1ccccc1)N1CCC2(CC1)CN(Cc1ccccc1)CC2CO (stereo not drawn) | 5µM*
SMILES | Pf Dd2 inh
CCOc1ccccc1NC(=O)c1c(NC(=O)Cc2ccccc2)sc2c1CCCC2 | 25%
Cc1noc(-c2ccc3c(c2)OCO3)c1C(=O)NCc1cc(F)cc(F)c1 | i
CS(=O)(=O)N(Cc1cccnc1)C1CN(C(=O)CCc2c[nH]c3ccccc23)C1 | -11%
CO[C@H]1C(=O)N(C(C)C)[C@H]1C1CCN(S(=O)(=O)c2cccs2)CC1 | -26%
CNc1nccnc1-c1ccccc1S(=O)(=O)NC(C)(C)C | -11%
Cc1ccc(N2C(=O)CSC23C(=O)N(CC(=O)Nc2ccccc2F)c2ccccc23)cc1C (stereo not drawn) | 11µM*
O=c1n(-c2ccc([N+](=O)[O-])cc2)nc2n1CCN(Cc1ccc(F)cc1)C2 | 0%
COc1ccc(CC(=O)Nc2nc3c(s2)CC(C(C)(C)C)CC3)cc1 (stereo not drawn) | -28%
COc1cc(F)ccc1-c1cc2c(ccn2C)c(C(=O)NCc2cccnc2)n1 | 0%[44.1 µM]
Cc1ccc(C(=O)N2CCC3(CC(C(C)C)=NO3)C2)cc1 (stereo not drawn) | 21%[44.1 µM]
CN(Cc1ccccc1CN1CCCC1)C(=O)C1CC2(CCNCC2)CN1C (stereo not drawn) | -13%
O=C(Nc1ccc(Cl)c(C(F)(F)F)c1)c1ccc2c(c1)CCN2S(=O)(=O)c1ccccc1 | 8.9µM*
Cc1cccc(N2CCN(C(=O)c3ccc4c(c3)N(C)C3CCCCCN3C4=O)CC2)c1 (stereo not drawn) | 8.9µM*
Cc1noc([C@@H]2CC(F)(F)CN2C(=O)c2cc(C)oc2C)n1 | -28%
COCCOC(=O)C1=C(C)N=C2SC=C(CC(=O)NCc3cccc(F)c3)N2C1c1ccccc1 (stereo not drawn) | -18%
COCc1cc(C[C@@H]2C[C@H](NC3CCOCC3)C2(C)C)no1 | -12%[44.1 µM]
O=[S+]([O-])(Nc1cccnc1)c1ccc2c(c1)OCCN(Cc1ccncc1F)C2 | i
O=C(NCc1cccc(F)c1)N1CCC(N2CC3CC(C2)[C@H]2CCCC(=O)N2C3)CC1 (stereo partly drawn) | i
Cc1cc(C(=O)N2CCc3c(nc(-c4ccc(F)cc4)[nH]c3=O)C2)nn1C | -8%
CS(=O)(=O)c1ccc(CN[C@@H]2CO[C@H](CNC(=O)Nc3ccccc3)[C@H]2O)cc1 | -23%[44.1 µM]
Cc1nc([C@@H]2CN(Cc3ccccc3)C[C@H]2C(N)=O)n[nH]1 | -2%
